The source of these data is PubChem BioAssay (NCATS).

Inconclusive results are not listed. Unmarked numbers belong to inactive results. Calls of active or inactive are those of the source. Calls come from the whole dose curve; as a rule, active = well fitted curve in the direction sought with a large enough effect; inconclusive = small, poorly fitted or top-dose-only effect, or another doubt; inactive = no such curve, though single readings can be large; an effect the other way counts as inactive or inconclusive.

For experiment [1], the target named is Rap guanine nucleotide exchange factor 3 (Homo sapiens) (UniProt O95398). The experiment can be described thus: Confirmatory qHTS for agonist of cAMP-regulated guanine nucleotide exchange factor 3 (EPAC1) (AID 1645881).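 Note: EPAC1 catalysed release of BODIPY-GDP from Rap1B seen as fluorescence loss; 100% = effect of cAMP agonist control; nearly all actives have a fitted effect of over 75% in size.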
Experiment [2] has as its target Rap guanine nucleotide exchange factor 4 (Homo sapiens) (UniProt Q8WZA2). The experiment can be described thus: Confirmatory qHTS for agonist of cAMP-regulated guanine nucleotide exchange factor 4 (EPAC2) (AID 1645884).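 Note: nucleotide exchange releases bodipy-GDP from Rap1 and this lowers its fluorescence; % is set by controls: 0 for no effect and ±100 for the full control effect; nearly all actives have a fitted effect of over 65% in size.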
Experiment [3] has as its target Rap guanine nucleotide exchange factor 3 (Homo sapiens) (UniProt O95398). The experiment can be described thus: Counterscreen qHTS for antagonist of cAMP-regulated guanine nucleotide exchange factor 3 (EPAC1) (AID 1645888).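 Note: fluorescence loss as bound BODIPY-GDP is released from Rap1B; % of control where 0% means no effect.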 The procedure, abridged:
(§1)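 Rap1B–BODIPY-GDP (250 nM) with 50 uM GDP; compounds pin-transferred to 9.74 nM–152 uM final (activator) or from 7.32 nM upwards (inhibitor). Fluorescence Ex/Em 480/540 nm read at 5 and 30 min, then after adding cAMP or buffer, at room temperature.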

For experiment [4] the target is unchanged. The experiment can be described thus: Counterscreen qHTS for agonist of cAMP-regulated guanine nucleotide exchange factor 3 (EPAC1) (AID 1645889). For activation: % of control where 0% means no effect. Note: nearly all actives have a fitted effect of over 40% in size. Note: potency is the fitted concentration of half-maximal effect. The procedure, abridged:
as §1

Sequence of Rap guanine nucleotide exchange factor 4 (Homo sapiens) (Q8WZA2 whole entry, looked up): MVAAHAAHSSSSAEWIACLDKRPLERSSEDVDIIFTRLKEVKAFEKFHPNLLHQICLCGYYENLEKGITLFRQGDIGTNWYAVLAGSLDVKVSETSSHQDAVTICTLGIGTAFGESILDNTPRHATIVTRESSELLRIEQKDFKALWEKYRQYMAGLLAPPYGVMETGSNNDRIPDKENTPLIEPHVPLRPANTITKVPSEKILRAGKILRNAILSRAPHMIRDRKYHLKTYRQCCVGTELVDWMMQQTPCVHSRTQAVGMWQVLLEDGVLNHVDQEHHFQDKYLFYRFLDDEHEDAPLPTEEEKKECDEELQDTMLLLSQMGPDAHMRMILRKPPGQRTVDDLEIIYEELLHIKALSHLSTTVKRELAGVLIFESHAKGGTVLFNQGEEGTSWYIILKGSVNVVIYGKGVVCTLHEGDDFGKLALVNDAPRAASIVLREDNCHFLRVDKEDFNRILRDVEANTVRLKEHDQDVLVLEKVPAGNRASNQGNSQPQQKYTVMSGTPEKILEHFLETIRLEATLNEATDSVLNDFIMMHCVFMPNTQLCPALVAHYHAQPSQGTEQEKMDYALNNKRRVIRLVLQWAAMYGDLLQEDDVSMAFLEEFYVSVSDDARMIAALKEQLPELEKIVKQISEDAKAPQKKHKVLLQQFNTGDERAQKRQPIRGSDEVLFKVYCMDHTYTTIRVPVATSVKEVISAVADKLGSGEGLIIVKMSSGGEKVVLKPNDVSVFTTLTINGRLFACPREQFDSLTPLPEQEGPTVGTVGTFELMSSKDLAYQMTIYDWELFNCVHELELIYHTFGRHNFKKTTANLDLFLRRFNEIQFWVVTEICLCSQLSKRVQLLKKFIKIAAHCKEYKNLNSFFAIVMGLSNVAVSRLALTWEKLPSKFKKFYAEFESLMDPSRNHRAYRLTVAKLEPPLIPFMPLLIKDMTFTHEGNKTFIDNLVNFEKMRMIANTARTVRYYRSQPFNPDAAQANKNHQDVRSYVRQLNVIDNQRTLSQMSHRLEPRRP
Sequence of Rap guanine nucleotide exchange factor 3 (Homo sapiens) (O95398 whole entry, looked up): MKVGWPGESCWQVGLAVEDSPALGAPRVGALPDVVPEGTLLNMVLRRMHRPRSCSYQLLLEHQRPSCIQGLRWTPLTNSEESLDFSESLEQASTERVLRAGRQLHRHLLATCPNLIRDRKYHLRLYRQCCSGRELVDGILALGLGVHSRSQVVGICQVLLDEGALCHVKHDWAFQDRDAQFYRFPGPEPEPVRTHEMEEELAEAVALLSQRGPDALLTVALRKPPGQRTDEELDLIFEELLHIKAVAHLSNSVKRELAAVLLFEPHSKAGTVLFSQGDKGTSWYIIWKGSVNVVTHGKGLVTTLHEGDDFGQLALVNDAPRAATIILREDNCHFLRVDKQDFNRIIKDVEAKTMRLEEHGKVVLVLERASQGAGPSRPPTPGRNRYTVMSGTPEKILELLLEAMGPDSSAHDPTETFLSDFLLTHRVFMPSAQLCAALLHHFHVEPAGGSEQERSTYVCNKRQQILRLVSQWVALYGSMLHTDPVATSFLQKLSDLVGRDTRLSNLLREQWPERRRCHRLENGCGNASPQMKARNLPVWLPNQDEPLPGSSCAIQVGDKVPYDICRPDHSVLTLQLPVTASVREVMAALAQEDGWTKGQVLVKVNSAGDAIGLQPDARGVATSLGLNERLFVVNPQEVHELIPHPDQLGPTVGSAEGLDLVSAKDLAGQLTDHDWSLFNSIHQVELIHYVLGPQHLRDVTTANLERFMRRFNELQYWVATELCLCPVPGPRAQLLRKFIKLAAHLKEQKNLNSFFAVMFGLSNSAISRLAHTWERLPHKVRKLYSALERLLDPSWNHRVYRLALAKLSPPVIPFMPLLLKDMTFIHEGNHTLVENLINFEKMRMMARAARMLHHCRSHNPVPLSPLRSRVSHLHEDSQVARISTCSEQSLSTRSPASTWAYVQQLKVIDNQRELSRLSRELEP

As to `O=C(Cc1ccc(Br)c2ccccc12)N/N=C/c1ccccn1`, the Potency result in experiment [1], in experiment [2], in experiment [3] and in experiment [4] was “inactive” each time.

In the case of `Cc1ccc2oc(C(=O)N3CCCCCC3)c(C)c2c1`, the Potency result in experiment [1], in experiment [2], in experiment [3] and in experiment [4] was “inactive” each time.

`COC1OC(c2ccccc2)=C(c2cnc(N)nc2)c2ccc(F)cc21` (configuration not stated): the Potency result in experiment [1] is “inactive”. Also, the activation in experiment [2] is 3.06% [at 17.1 µM, percent relative to cAMP agonist control]; in experiment [4], 11.3% [at 30.8 µM]. For the same compound, the activity change, negative = inhibition in experiment [3] was -3.58% [at 30.8 µM].

As to `COc1ccccc1N(C)S(=O)(=O)c1ccc(C(=O)NC2CCCCC2)cc1`, the Potency result in experiment [1], in experiment [2], in experiment [3] and in experiment [4] was “inactive” in each case.

Turning to `O=S(=O)(Nc1ccccc1N1CCCC1)c1ccccc1C(F)(F)F`, the Potency result in experiment [1], in experiment [2], in experiment [3] and in experiment [4] was “inactive” each time.

On to `O=C1C(=Cc2cn(-c3ccccc3)nc2-c2ccc(OCc3ccc(Cl)cc3)cc2)SC(=S)N1CCS(=O)(=O)O`, for which the Potency entry in experiment [1], in experiment [2] and in experiment [3] was “inactive” in each case. Besides, the Potency in experiment [4] is 50.1 µM (active).

Regarding `COC(=O)c1sc(-c2ccc(C(C)(C)C)cc2)cc1NC(=O)CSCC(=O)O`, the Potency result in experiment [1], in experiment [2], in experiment [3] and in experiment [4] was “inactive” in each case.

In the case of `Cn1c(N)c(C(=O)COC(=O)Cc2ccc(Cl)c(Cl)c2)c(=O)n(C)c1=O`, the Potency entry in experiment [1], in experiment [2], in experiment [3] and in experiment [4] was “inactive” in each case.

Consider `CCc1ccc(S(=O)(=O)Nc2cc(SCC(=O)O)c(O)c3ccccc23)cc1`, for which the Potency entry in experiment [1], in experiment [2] and in experiment [3] was “inactive” throughout. Also, the Potency in experiment [4] was 14.1 µM (active).

On to `O=C(O)c1cc(NN=C2c3ccccc3-c3ccccc32)ccc1Cl`, for which the Potency entry in experiment [1], in experiment [2], in experiment [3] and in experiment [4] was “inactive” each time.

`O=C(N/N=C/c1ccoc1)c1cc(O)cc(O)c1`: the Potency entry in experiment [1], in experiment [2], in experiment [3] and in experiment [4] was “inactive” throughout.

In the case of `Cn1c2ccccc2c2cc(/C=N/NC(=O)c3cc(O)cc(O)c3)ccc21`, the Potency result in experiment [1], in experiment [2], in experiment [3] and in experiment [4] was “inactive” throughout.

With `COC1=C/C(=C/c2c(N)n3nc(-c4ccc(C)cc4)sc3nc2=O)C=CC1=O`, the Potency result in experiment [1], in experiment [2], in experiment [3] and in experiment [4] was “inactive” each time.
